Measured values published in PubChem BioAssay.

Test: S6 kinase pathway phospho-S6 level changes – cell-based, A549, cytoblot, luminescence, serum-stimulated, primary screen (AID 1158);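 further: serum-stimulated A549 lung adenocarcinoma cells; signal is phosphorylated S6 detected by cytoblot immunostaining with HRP secondary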
Details: 5 h, higher = more signal

Row | Compound | z-score
1 | CC(C)[Si]1(C(C)C)O[C@@H](c2ccccc2)c2cc(-c3ccc(-c4ccc(Cl)c(Cl)c4)o3)nc(-c3ccccc3)c21 | -0.121
2 | OCCCC1=CC(c2cccs2)N(Cc2cc3c(cc2Br)OCO3)CC1 (stereo not given) | -0.684
3 | CCOC(=O)C[C@H]1[C@H](OC(=O)c2ccc(C(=O)c3ccccc3)cc2)[C@@H](NC(=O)c2ccc3ccccc3c2)c2cc(OCCCO)ccc2N1C(=O)Cc1ccc(OC)cc1 | 0.742
4 | C=C(CC1([C@@H](NP(=O)(c2ccccc2)c2ccccc2)[C@H]2C[C@@H]2CCCC)CC1)c1ccccc1 | 0.534
5 | COc1cc(COC(C)=O)ccc1OC(C)=O | 1.29
6 | C=C(CCCC)/C(=C/C[C@@H](OC(=O)c1ccncc1)c1ccc(OCCO)cc1)c1cc(C(=O)OC)ccc1OC | 0.377
7 | C=C(CCCC)C(=O)CC[C@@H](OC(=O)c1ccccc1-c1ccccc1C(=O)O)c1ccc(OCCO)cc1 | 0.276
8 | COCCOC(=O)N1C(=O)[C@@]2(c3cc(C#CCC(C(=O)OC)C(=O)OC)ccc31)[C@H](C(=O)Nc1nc3ccccc3s1)[C@H]1C(=O)O[C@H](c3ccccc3)[C@H](c3ccccc3)N1[C@@H]2c1ccccc1OCCO | 0.0413
9 | NC(=O)N1C(=O)C2C(C1=O)C1C=C(c3ccc(CO)cc3)C2C(c2cccs2)N1Cc1cccc(OC(F)(F)F)c1 (stereo not given) | 2.65
10 | COCCOC(=O)N1C(=O)[C@@]2(c3cc(C#CCNC(N)=O)ccc31)[C@H](C(=O)N1CCN(c3ncccn3)CC1)[C@H]1C(=O)O[C@H](c3ccccc3)[C@H](c3ccccc3)N1[C@@H]2c1ccc(OCCO)cc1 | -0.319
11 | CCCc1cc2c(n1Cc1cc(F)cc(F)c1)C(C)C1CN(C(=O)c3ccccc3)C(C)(C(=O)OC)C21 (stereo not given) | -0.712
12 | CCCC[C@@H]1C[C@H]1[C@@H](NC(=O)c1ccco1)c1ccc(-c2ccccc2)cc1 | 1.28
13 | C=CC[C@@]12N=C(c3ccc(OCCCO)cc3)O[C@@H]1c1ccccc1N(C)C2=O | 0.368
14 | COC(=O)[C@@]1(Cc2ccccc2)N=C(c2ccc(OCCCO)cc2)O[C@H]1c1ccccc1 | -0.182
15 | COc1cccc(-c2cccc(=O)o2)c1 | -0.684
16 | C=C[C@H](CO[Si](CC)(CC)CC)N(Cc1ccc(OC(C)=O)c(OC)c1)S(=O)(=O)c1ccc(Br)cc1 | 0.674
17 | NC(=O)NCC#Cc1ccc2c(c1)[C@]1(C(=O)N2)[C@H](c2ccc(O)cc2)N2[C@H](c3ccccc3)[C@H](c3ccccc3)OC(=O)[C@H]2[C@@H]1C(=O)O | -0.0856
18 | COC(=O)C[C@H]1O[C@]2(C(=O)N(C)c3ccccc32)[C@@H](C)[C@@H]1[Si](C)(C)F | 1.26

Row | Compound | z-score
19 | O=C1C2C=CC(C(O)c3cc(C(F)(F)F)cc(C(F)(F)F)c3)N(n3cnnc3)C2C(=O)N1Cc1ccccc1 (stereo not given) | -0.241
20 | Cc1nc2cc(Br)ccc2c(=O)o1 | 0.472
21 | C=C(CCCC)/C(=C/C[C@@H](OC(C)=O)c1ccc(OCCO)cc1)c1cnc2ccccc2c1 | 0.684
22 | COc1cc2c(cc1O)C(C1CC1)N(Cc1sc3ccccc3c1Cl)CC2 (stereo not given) | -0.0956
23 | COc1cc2c(cc1O)C(c1cccs1)N(C)CC2 (stereo not given) | -0.331
24 | CN1C=C(C(=O)OCCS(C)(=O)=O)C(C(=O)OCCS(C)(=O)=O)=CC(c2ccc(CO)cc2)=CC1C1CC1 (stereo not given) | 0.116
25 | Cc1ccc(N2C(=O)c3ccccc3[C@@H](C(=O)NC3CC3)[C@@H]2c2ccc(CO)cc2)nc1 | -0.179
26 | O=C1C[C@@](C(=O)NCC(F)(F)F)(c2ccc([N+](=O)[O-])cc2)[C@@H](c2ccc(CO)cc2I)N1C1CCCCC1 | -0.417
27 | Cc1ccc(S[C@]2(C(=O)NCCCN(C)C)CC(=O)N(Cc3cc(C(F)(F)F)cc(C(F)(F)F)c3)[C@@H]2c2ccc(CO)cc2)cc1 | 1.11
28 | C=C(COC)/C(=C/C[C@@H](OC(=O)c1ccncc1)c1ccc(CO)o1)c1cc(C(=O)OC)ccc1OC | 0.934
29 | C=C[C@H](OC)[C@@H](OC(=O)Nc1ccc(OC)cc1)c1ccc(O)c(F)c1 | -0.102
30 | COCCOC(=O)N1C(=O)[C@@]2(c3cc(C#CC4(O)CCCCCC4)ccc31)[C@H](c1ccccc1OCCO)N1[C@H](c3ccccc3)[C@H](c3ccccc3)OC(=O)[C@H]1[C@@H]2C(=O)N1CCN(c2ncccn2)CC1 | -0.0324
31 | C=CC(=C)[C@H]1Oc2ccccc2S(=O)(=O)N2CCC[C@@H]12 | 0.0928
32 | [N-]=[N+]=Nc1ccccc1[C@@H]1OC(c2ccc(OCCCO)cc2)=N[C@]1(Cc1ccccc1)C(=O)N1CCOCC1 | -0.37
33 | COCCOC(=O)N1C(=O)[C@@]2(c3cc(C#CCCO)ccc31)[C@H](C(N)=O)[C@H]1C(=O)O[C@H](c3ccccc3)[C@H](c3ccccc3)N1[C@@H]2c1ccc(O)cc1 | -0.237
34 | C=C(C(=O)CC[C@@H](OC(=O)c1cccnc1)c1ccccc1OCCO)C(C)C | 0.149
35 | C=CCNC(=O)[C@H]1[C@@H]2C(=O)O[C@@H](c3ccccc3)[C@@H](c3ccccc3)N2[C@@H](c2ccccc2OCCO)[C@]12C(=O)Nc1ccc(C#CCC(C(=O)OC)C(=O)OC)cc12 | -0.318
